Compound activity (PubChem BioAssay)
This is a sample that favours compounds with a hit; in the whole collection about 1.4% have one here.
A3G deaminase – inhibitors of human APOBEC3G DNA deaminase | recombinant A3G, ssDNA deamination FAM/TAMRA fluorescence | inhibition, % at 20 µM | 330,000 tested, 0.28% active | AID 493012;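 active = inhibition of at least 40% at 20 µM, with no more than 30% in the related APOBEC3A deaminase screen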
FAS TE block – inhibitors of human fatty acid synthase thioesterase domain; P49327; recombinant FAS-TE, OMFH fluorogenic substrate, fluorescence endpoint; inhibition, % at 15 µM; 360,000 tested, 0.67% active;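 active = compounds whose normalised, plate-corrected inhibition of enzyme fluorescence in the single-dose primary screen is 50% or more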
NPR1 activator – GC-A (human) enzyme activation. P16066. HEK293 GC-A cells, cGMP TR-FRET, EC30 ANP; 0% at EC30 ANP, 100% saturating ANP. activation, % at 10 µM. 370,000 tested, 0.14% active; in the data active = activation above about 40%
GC-B act – GC-B (human) receptor activation; HEK293-GC-B cells, CNP EC30, cGMP TR-FRET; 0% at EC30 CNP, 100% saturating CNP; activation, % at 10 µM; 370,000 tested, 0.11% active; AID 1920062;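 active = activation at 10 µM reaching about 35% in either raw or pattern-adjusted values, limit read from the data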
Target sequence (P20594 whole entry, looked up): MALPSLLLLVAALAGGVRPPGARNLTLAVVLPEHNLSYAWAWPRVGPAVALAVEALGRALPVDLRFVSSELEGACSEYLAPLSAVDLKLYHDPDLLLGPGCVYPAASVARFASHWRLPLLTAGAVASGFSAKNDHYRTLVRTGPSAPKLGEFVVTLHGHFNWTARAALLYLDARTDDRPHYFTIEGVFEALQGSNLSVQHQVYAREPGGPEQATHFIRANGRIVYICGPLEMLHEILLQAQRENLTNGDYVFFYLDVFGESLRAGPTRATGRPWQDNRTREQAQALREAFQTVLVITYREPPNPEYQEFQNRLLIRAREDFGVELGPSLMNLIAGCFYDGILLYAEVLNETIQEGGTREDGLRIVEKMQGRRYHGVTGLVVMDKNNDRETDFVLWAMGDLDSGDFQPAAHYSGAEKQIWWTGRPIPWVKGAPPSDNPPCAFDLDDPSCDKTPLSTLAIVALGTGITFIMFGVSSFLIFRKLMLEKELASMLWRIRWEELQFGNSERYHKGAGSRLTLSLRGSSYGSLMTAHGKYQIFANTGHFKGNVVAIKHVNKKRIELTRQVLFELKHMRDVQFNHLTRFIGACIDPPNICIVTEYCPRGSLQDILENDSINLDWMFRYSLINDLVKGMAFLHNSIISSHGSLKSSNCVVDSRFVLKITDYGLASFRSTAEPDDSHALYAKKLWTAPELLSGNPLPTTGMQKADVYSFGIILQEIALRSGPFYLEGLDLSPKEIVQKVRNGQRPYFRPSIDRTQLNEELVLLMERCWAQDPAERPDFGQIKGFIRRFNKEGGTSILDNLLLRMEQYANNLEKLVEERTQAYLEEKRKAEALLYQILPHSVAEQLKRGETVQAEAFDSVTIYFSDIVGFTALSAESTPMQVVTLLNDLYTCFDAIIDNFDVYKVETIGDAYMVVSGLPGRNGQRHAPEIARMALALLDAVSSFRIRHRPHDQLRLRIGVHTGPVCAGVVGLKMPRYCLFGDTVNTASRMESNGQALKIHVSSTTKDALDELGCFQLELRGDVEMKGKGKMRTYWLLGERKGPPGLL
A3A deaminase – blocks human APOBEC3A ssDNA deamination; P31941; recombinant A3A, FAM/TAMRA ssDNA deamination fluorescence; inhibition, % at 20 µM; 330,000 tested, 0.41% active;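 active = at least 40% inhibition at 20 µM here, with at most 30% in a related deaminase screen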
FAS-TE conf – confirmation of human fatty acid synthase thioesterase inhibitors; 2,300 tested, 45% active; shares compounds with FAS TE block; AID 624325; recombinant FAS-TE, OMFH fluorogenic substrate, fluorescence; inhibition, % at 15 µM;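 active = compounds inhibiting the enzyme by at least 50% at 15 µM in any one of the replicates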
A number is an active result; – = inactive; · = no result given.

SMILES | A3G deaminase | FAS TE block | NPR1 activator | GC-B act | A3A deaminase | FAS-TE conf
CCN1C(=O)[C@H]2[C@@H](c3ccc(-c4cccc(Cl)c4)cc3)N[C@@](CC(C)C)(C(=O)OC)[C@H]2C1=O | – | 52 | – | – | – | –
CC(=O)Nc1ccc(C=NNc2ccc([N+](=O)[O-])cc2S(=O)(=O)Nc2ccccc2C(=O)O)cc1 | – | – | – | – | – | ·
Cc1ccc2c(c1)[C@H]1[C@H](CO2)[C@H](c2ccccc2)[C@]2(C)C(=O)Nc3ccccc3C(=O)N12 | – | 53 | – | – | – | –
COc1ccc2nc3n(c(=O)c2c1)-c1cc2ccccc2cc1C(=O)NC3Cc1ccccc1 (stereo not drawn) | · | 78 | – | – | · | –
CC(=O)NCCn1c(SCc2cc(F)ccc2F)nc2ccccc2c1=O | – | – | – | – | – | ·
CC(C)CC1NC(=O)c2cc3ccccc3cc2-n2c1nc1ccc(Cl)cc1c2=O (stereo not drawn) | · | 74 | – | – | · | –
O=C(OCc1cn(Cc2ccc(F)cc2F)nn1)N1CCCC1 | · | · | – | – | · | ·
C/C(=N\Nc1nc(Cl)c(Cl)cc1Cl)c1ccc(S(=O)(=O)NCc2ccco2)cc1 | – | 52.0 | – | – | – | –
Cc1ccccc1C1CCC2(CC1)CCN(CC[C@@H](O)c1ccccc1)C2=O (stereo partly drawn) | · | · | – | – | · | ·
Cc1cc(OCC(C)CN2CCC(C(O)(c3ccccc3)c3ccccc3)CC2)ccc1Br (stereo not drawn) | · | · | – | – | · | ·
CC(=O)c1c(C)nc2ccc(Br)cc2c1-c1ccccc1 | – | – | – | – | – | ·
Cn1ncc2c(Nc3ccc(Br)cc3)nc(Nc3ccc(Br)cc3)nc21 | – | 50 | – | – | – | –
COC(=O)[C@]12C[C@H](CC(=O)N3CCCC3)C(=O)N(Cc3ccco3)C1=C[C@H](C(C)(C)C)O[C@@H]2C | · | · | – | – | · | ·
CCCCOCCCNC(=O)C[C@H]1C[C@@]2(C(=O)OC)C(=C[C@H](C(C)C)O[C@@H]2C2CC2)N(Cc2cccc3ccccc23)C1=O | · | · | – | – | · | ·
CCOC1=C2[C@H](c3ccccc3)N(S(=O)(=O)c3ccc(C)cc3)[C@H](C(C)C)[C@H]2C(C#N)(C#N)C(C#N)(C#N)C1 | · | · | – | – | · | ·
Cc1ccc2c(c1)C(c1ccccc1)N(C(=O)c1cccc([N+](=O)[O-])c1)CC(=O)N2 (stereo not drawn) | – | 78 | – | – | – | 87
CCCCCN1CCCCC(NC(=O)Cc2ccccc2)C1=O (stereo not drawn) | · | · | – | – | · | ·
COc1ccc(CN(C)C(=O)COC(=O)c2cc([N+](=O)[O-])ccc2N2CCCC2)c(OC)c1OC | – | 69.9 | – | – | – | 31.1
CC(C)c1ccc(CCNC(=O)c2ccc([N+](=O)[O-])cc2)cc1 | – | 66 | – | – | – | 73
O=C(CSc1nnc(COc2ccccc2)n1-c1ccc(Cl)cc1)Nc1ccc2c(c1)OCCO2 | · | · | – | – | · | ·
O=C(Nc1ccccc1)Nc1ccc(S(=O)(=O)N2CCCCC2)cc1 | – | – | – | – | – | ·
O=C(CCNC(=O)c1ccc([N+](=O)[O-])cc1)NCc1ccccc1 | – | 60 | – | – | – | 72
CN1[C@@H](Cc2ccccc2)COc2cccc(N3CCCC3)c2S1(=O)=O | · | · | – | – | · | ·
COc1cccc(C(Nc2ccccn2)c2c(NC(=O)c3ccco3)sc(C)c2C)c1 (stereo not drawn) | – | 54 | – | – | – | –
COC(=O)c1cccc(Cn2ccc3ccc(-c4ccc5ccn(C(=O)c6ccc(C)cc6)c5c4)cc32)c1 | · | · | – | – | · | ·
C[C@@H]1C(c2ccccc2)=NN(c2ccccc2)[C@H]1C(=O)N1CCOC1=O | – | – | – | – | – | ·
COc1ccc(C(=O)N/C(=C\c2cn(S(=O)(=O)N(C)C)c3ccccc23)C(=O)N2CCOCC2)cc1 | – | 82 | – | – | – | 71
COC(=O)CCSc1nc(N2CCOCC2)c2c(c1C#N)CC(C)(C)OC2 | – | – | – | – | – | ·
